High-throughput results: PubChem BioAssay, National Center for Advancing Translational Sciences (NCATS)
TRPV1 ag: human TRPV1 agonism; Q8NER1; TRPV1-expressing cells, Fluo-8 calcium influx, agonist mode; activation, % at 8.33 µM; actives 0.19% (n = 320,000); AID 540275; in the data active means activation above about 80%; inconclusive means between about 30% and that limit
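TRPV1-expressing cells were cultured overnight at 35.5C and loaded with Fluo-8 calcium dye for 40 to 90 min at room temperature. After a 10 s baseline, compound was added and calcium influx was read kinetically for 3 min (ex 480/em 520 nm).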
hERG WT inh: inhibitors of human wildtype KCNH2 potassium channel | U2OS, BacMam KCNH2, thallium flux FluxOr; hits give low values | activity change, % at 1.84 µM | actives 0.37% (n = 340,000);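 active means maximum activity change below -70%; inconclusive means maximum activity change between -70% and -50%; inactive means maximum activity change above -50%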
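U2OS cells were transduced with wild-type KCNH2 virus (2.03 x 10^8 / mL) for 4 h at room temperature, then cultured overnight at 37 C. Thallium flux was read with FluxOr dye. Rate constants were normalized to DMSO controls.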
KCNH2 3.1 inh: inhibitors of human KCNH2 3.1 potassium channel isoform; activity change, % (tested at about 1.8 µM); U2OS KCNH2 3.1, thallium flux FluxOr; hits give low values; actives 0.95% (n = 340,000);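 active means maximum activity change below -70%; inconclusive means maximum activity change from -70% to -50%; inactive means maximum activity change above -50%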;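 further: thallium influx rate constant from kinetic fluorescence after stimulation buffer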
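Channel expression came from 3.1 mutant virus (1.77 x 10^8 /mL) applied to suspended U2OS cells for 4 h. Flux was tracked with FluxOr dye plus Red40 quencher, and kinetic rate constants normalized to controls.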
MBNL1 CUG block: MBNL1-poly(CUG) RNA binding inhibition. actives 0.036% (n = 280,000). TR-FRET MBNL1-His/biotin-(CUG)12 binding, 665/545 ratio. Potency, µM (top dose mostly 57.5 µM), hits mostly inhibitors. AID 2675; active means well fitted inhibition curve with a large enough effect in the signal ratio, with a control signal flat, not every such curve was filed as active; inconclusive means small, poorly fitted or top-dose-only effect, or effect the other way, or a change in a side signal; inactive means no such curve, though single readings can be large or run the other way; the % refers to the signal ratio
Target sequence (Q9NR56 whole entry, looked up): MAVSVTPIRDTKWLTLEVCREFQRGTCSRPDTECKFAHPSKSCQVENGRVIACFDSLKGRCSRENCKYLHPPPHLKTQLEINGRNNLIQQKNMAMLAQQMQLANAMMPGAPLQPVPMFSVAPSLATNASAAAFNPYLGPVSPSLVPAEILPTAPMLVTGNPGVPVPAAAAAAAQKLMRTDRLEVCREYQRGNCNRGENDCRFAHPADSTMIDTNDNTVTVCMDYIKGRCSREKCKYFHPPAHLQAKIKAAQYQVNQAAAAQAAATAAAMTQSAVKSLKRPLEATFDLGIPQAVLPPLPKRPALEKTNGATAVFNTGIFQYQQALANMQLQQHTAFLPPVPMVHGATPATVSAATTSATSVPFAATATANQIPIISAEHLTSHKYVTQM
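Compounds (final 92 nM to 58 uM) are added to His-tagged MBNL1 and biotin-(CUG)12, then terbium anti-His antibody and streptavidin-XL665 (5 nM final). After 60 min at room temperature, the 665/545 nm ratio is read.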
TRPV1 PAM: enhances activation of the human vanilloid receptor TRPV1; actives 0.02% (n = 320,000); potentiation, % at 8.33 µM; Q8NER1; TRPV1-expressing cells, Fluo-8 calcium influx, capsaicin EC20 potentiation; in the data active means potentiation above about 80%; inconclusive means between about 30% and that limit
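Cells expressing TRPV1 were dye-loaded with Fluo-8 and read kinetically: 10 s baseline, 3 min after compound (agonist portion), then 2 min after EC20 capsaicin (allosteric enhancer portion). Calcium-bound dye fluorescence at 480/520 nm.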
Of the large screens only hits and unclear results are named; the others gave an inactive call. In the library only some 1.3% were active in any assay of this set; here they are far more common.

CCOC(=O)c1c(-c2ccc(C)o2)csc1NC(=O)COC(=O)c1ccc(NC(N)=O)cc1	none
Cc1cc(=O)[nH]c(SCC(=O)NCC2CCCO2)n1 (configuration not stated)	hERG WT inh -235
O=C(NNC(=O)c1ccccc1O)c1cccc(Br)c1	KCNH2 3.1 inh -81
CCc1ccc(NC(=O)CSc2nc3ccccc3c(=O)n2CCCN2CCC(C)CC2)cc1	hERG WT inh -135, KCNH2 3.1 inh -97
CCCCn1c(N)c(N(CCOC)C(=O)CSc2nnc(-c3ccc(F)cc3)n2N)c(=O)[nH]c1=O	none (no result: MBNL1 CUG block)
CN(CC(=O)Nc1c(Cl)cccc1Cl)C(=O)c1ccc2nc[nH]c2c1	none (no result: MBNL1 CUG block)
O=C(NCCC1=CCCCC1)c1ccc(Cl)c(S(=O)(=O)N2CCOCC2)c1	TRPV1 ag 82
COc1ccc(C)cc1NC(=O)CCN1CCN(C/C=C/c2ccccc2)CC1	hERG WT inh inconclusive, KCNH2 3.1 inh -99
CC(C)C[C@H]1CN=C(Nc2ccccc2)N1CCC1CCCCC1	KCNH2 3.1 inh inconclusive
O=C(NC(=S)Nc1ccc(CN2CCCCC2)cc1)c1cc2ccccc2o1	KCNH2 3.1 inh -94
Cc1ccc(S(=O)(=O)N2CCN(CC(=O)N/N=C\c3ccncc3)CC2)cc1	none
Cc1ccc(NC(=O)CN2CCN(Cc3ccccc3)CC2)c(Br)c1	KCNH2 3.1 inh -87
OC(COc1ccc(-c2ccccc2)cc1)CN1CCCCC1 (configuration not stated)	KCNH2 3.1 inh -73 (no result: TRPV1 ag, MBNL1 CUG block, TRPV1 PAM)
CCN(CC)S(=O)(=O)c1ccc(C(C)NC(=O)Cc2c[nH]c3ccccc23)cc1 (configuration not stated)	none
Cc1ccccc1CCN1CCCC(CN(C)C(=O)C(=O)c2ccco2)C1 (configuration not stated)	KCNH2 3.1 inh -90
O=C(NCCCc1ccc(F)cc1)C1CCC(=O)N(CCN2CCOCC2)C1 (configuration not stated)	none
O=C(O)CCNC(=O)/C(=C/C=C/c1ccccc1)NC(=O)c1ccccc1	none (no result: hERG WT inh)
CNC(=S)N(Cc1cc2cc(OC)c(OC)cc2[nH]c1=O)C1CCCC1	none
CC(C(=O)N(C)Cc1ccccc1)N1CCN(C/C=C/c2ccccc2)CC1 (configuration not stated)	KCNH2 3.1 inh -96
Cc1ccc(S(=O)(=O)N2CC3(O)CN(C(=O)OC(C)C)N(C(=O)OC(C)C)CC3(OC(=O)NCc3ccco3)C2)cc1 (configuration not stated)	none (no result: TRPV1 ag, MBNL1 CUG block, TRPV1 PAM)
CCCCN(C)C(=S)Nc1ccsc1C(=O)OC	KCNH2 3.1 inh -154.5
CC(/C=N\NC(=O)CN1CCN(S(=O)(=O)c2ccc(C)cc2)CC1)=C\c1ccccc1	KCNH2 3.1 inh -84
CCN(C(=O)CN1CCCC(C)C1)c1c(N)n(Cc2ccccc2)c(=O)[nH]c1=O (configuration not stated)	KCNH2 3.1 inh inconclusive (no result: TRPV1 ag, MBNL1 CUG block, TRPV1 PAM)
CCOC(=O)[C@H]1[C@H]2COc3ccc(C)cc3[C@@H]2N2C(=O)c3cc(Cl)ccc3NC(=O)[C@@]12C	TRPV1 ag 82 (no result: MBNL1 CUG block)
CCOc1ccccc1NC(=O)Cn1nnc(C(=O)Nc2ccc(C)cc2)c1N	hERG WT inh -127
COc1ccccc1C(=O)Nc1ccnn1C1CCN(CCCC2CCCC2)CC1	hERG WT inh -143, KCNH2 3.1 inh -114
O=C(NCCc1nc(-c2ccccc2)cs1)c1ccc(Br)cc1	TRPV1 PAM inconclusive (no result: MBNL1 CUG block)
CC(C)c1nc2cc(C(=O)N3CCN(c4cnccn4)CC3)ccc2o1	none
O=C(CN1C(=O)C2CC=CCC2C1=O)Nc1ccc(F)cc1F (configuration not stated)	none (no result: MBNL1 CUG block)
Cc1c(C(=O)NCCSCc2ccccc2)cccc1[N+](=O)[O-]	TRPV1 ag inconclusive, KCNH2 3.1 inh -77
Cc1c(NC(=O)C(C)C)cccc1-c1nc2ncccc2o1	none
COCCNC(=O)c1cccc(OC2CCN(Cc3cccc(C(C)=O)c3)CC2)c1	TRPV1 PAM inconclusive
CCN(CC(=O)Nc1ccc(NC(C)=O)cc1)C(=O)CSCC(=O)Nc1ccc(C)cc1	none (no result: MBNL1 CUG block)
CN(CC1CCOCC1)C(=O)CC1C(=O)NCCN1CC1CCCCC1 (configuration not stated)	none
COCCC(=O)N1CCC(Oc2ccc(C(=O)NCCn3cccn3)cc2)CC1	none
CC(C)(C)C(CO)NC(=O)c1ccc[nH]1 (configuration not stated)	none (no result: MBNL1 CUG block)
O=C(CCNC(=O)c1ccc(Br)cc1)NCC1COc2ccccc2O1 (configuration not stated)	none
COC(=O)C(NC(=O)c1ccc(F)cc1)(Nc1ncc(S(=O)(=O)c2ccc([N+](=O)[O-])cc2)s1)C(F)(F)F (configuration not stated)	hERG WT inh -75, KCNH2 3.1 inh -80, MBNL1 CUG block inconclusive
Cc1ccc(CN(CC(O)COc2cccc3[nH]cc(C)c23)C(C)(C)C)cc1 (configuration not stated)	KCNH2 3.1 inh -74
O=S(=O)(NCc1ccccc1Cl)c1cccs1	none
Cc1ccc(C(=O)O/N=C\c2ccc(N3CCCCC3)c([N+](=O)[O-])c2)cc1	KCNH2 3.1 inh -77.2
Cc1ccc(C(C)NC(=S)NCc2ccc(F)cc2)c(C)c1 (configuration not stated)	TRPV1 ag inconclusive
CNc1c(NC(=O)c2ccc3c(c2)OCO3)c(=O)oc2ccccc12	none
CCNc1nc(NCC)nc(NS(=O)(=O)c2ccc(N)cc2)n1	none
CCN(CCCNC(=O)c1cn(CC)c2ccc(S(=O)(=O)N(C)C)cc2c1=O)c1cccc(C)c1	TRPV1 ag 109.5
O=[N+]([O-])c1ccc(COc2ccc(CN3CCOCC3)cc2)cc1	none (no result: TRPV1 ag, MBNL1 CUG block, TRPV1 PAM)
CC1CCN(C(=O)CCCOc2ccc(Cl)cc2)CC1	TRPV1 ag 80
CCN(C[C@H]1N[C@@](C)(C(=O)OC)[C@H]2C(=O)N(C)C(=O)[C@@H]12)C(=O)COc1ccccc1	hERG WT inh -218 (no result: TRPV1 ag, MBNL1 CUG block, TRPV1 PAM)
O=C(CCCCC(=O)NN=Cc1ccc2c(c1)CCC2)NN=Cc1ccc2c(c1)CCC2	none (no result: TRPV1 ag, MBNL1 CUG block, TRPV1 PAM)
COc1cccc(NC(=O)c2cc3ccccc3oc2=O)c1	hERG WT inh -75.8
CCOC(=O)c1c(C)[nH]c(C(=O)N/N=C/c2cc([N+](=O)[O-])ccc2O)c1C	KCNH2 3.1 inh -70, TRPV1 PAM inconclusive
c1cncc(-c2nnc(C3CCCCC3)o2)c1	KCNH2 3.1 inh -80
Cc1ccc(NC(=O)CCN2CCN(C/C=C/c3ccccc3)CC2)cc1	hERG WT inh -96, KCNH2 3.1 inh -86
COc1ccccc1C(=O)Nc1ccnn1C1CCN(C2CCCCC2)CC1	none (no result: TRPV1 ag, MBNL1 CUG block, TRPV1 PAM)
